Source: PubChem (National Center for Advancing Translational Sciences (NCATS))
HT1080-NT tox: kills 2HG-producing HT-1080-NT fibrosarcoma cells. HT-1080-NT fibrosarcoma viability, CellTiter-Glo ATP luminescence, 48 h. Potency, µM (highest dose often 46.1 µM), usual class: cytotoxic. 360,000 compounds, 1.6% hits. AID 686970;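 note: NT is the 2HG producing partner of a matched IDH1 knockdown line; nearly all actives have a fitted effect of over 55% in size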
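Luminescent CellTiter-Glo readout after 48 hours of compound exposure at 37 degrees C defined viability of HT-1080-NT cells. Activity was normalized to DMSO wells and cell-free media wells; concentration-response curves were fitted and assigned curve classes.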
DT40 TDP1 no CPT: qHTS for Inhibitors of human tyrosyl-DNA phosphodiesterase 1 (TDP1): qHTS in cells in absence of CPT; DT40 Tdp1-/- hTDP1 cells, no CPT, ATP luminescence, 48 h; Potency, µM (doses to about 46.2 µM), hits mostly inhibitors; 420,000 compounds, 15% hits; note: nearly all actives have a fitted effect of over 55% in size
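Growth kinetics read by CellTiter-Glo luminescence after ≥48 hr at 37 °C. Cells: DT40 Tdp1-/- stably carrying human TDP1, 400 per well, compound exposure in the absence of CPT (DMSO vehicle).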
KB-3-1 tox: kills parental KB-3-1 adenocarcinoma cells. KB-3-1 viability, CellTiter-Glo ATP luminescence, 72 h. Potency, µM (highest dose often 46.1 µM), most hits filed as cytotoxic. 400,000 compounds, 1.4% hits; note: nearly all actives have a fitted effect of over 60% in size
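72 h, 37 °C compound treatment of KB-3-1 parental cells; CellTiter-Glo added, 10 min, luminescence read. Data corrected against DMSO-only plates and normalized before curve fitting.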
HT1080 IDH1KD tx: kills HT-1080 cells with IDH1 knockdown; HT-1080 IDH1 knockdown viability, ATP luminescence, 48 h; Potency, µM (doses to about 46.1 µM), hits mostly cytotoxic; 360,000 compounds, 2% hits
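Luminescent ATP read-out (CellTiter-Glo, 10 min at room temperature) after 48 h compound exposure at 37 °C gave viability of IDH1-knockdown HT-1080 cells. Activity was normalised to DMSO and cell-free wells, then fitted as concentration-response curves.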
TDP1 cell CPT: growth inhibition of DT40 Tdp1-/-;hTDP1 cells with camptothecin (screen for TDP1 inhibitors). chicken DT40 Tdp1-/-;hTDP1 cells + 20 nM CPT, ATP luminescence, 48 h. Potency, µM (series often up to 46.2 µM), most hits filed as inhibitors. 420,000 compounds, 12% hits; note: nearly all actives have a fitted effect of over 55% in size
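Chicken DT40 Tdp1-/- cells stably complemented with human TDP1 were seeded at 400 cells/well in medium containing 20 nM camptothecin, exposed to pin-transferred compounds, and grown at 37 °C for at least 48 hr. Viability was read as ATP luminescence.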
KB-V1 MDR tox: kills drug-selected multidrug resistant KB-V1 cells; KB-V1 MDR cells viability, CellTiter-Glo, 72 h; Potency, µM (highest dose often 46.1 µM), usual class: cytotoxic; 400,000 compounds, 3.4% hits; AID 1347076; note: nearly all actives have a fitted effect of over 60% in size
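KB-V1, DMEM (no phenol red) + 10% FBS; cpd pin-transferred, titration series; 72 h, 37 degrees C; CellTiter-Glo, luminescence. Data normalized, curve-fit.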
Hits are given with their value; i = inactive; ? = inconclusive; nt = not tested or not shown; [ ] = remark or other dose. The list is not random: actives were taken first. Their share in the collection is about 19%. Calls come from the whole dose curve; as a rule, active = well fitted curve in the direction sought with a large enough effect; inconclusive = small, poorly fitted or top-dose-only effect, or another doubt; inactive = no such curve, though single readings can be large; an effect the other way counts as inactive or inconclusive.

SMILES	HT1080-NT tox	DT40 TDP1 no CPT	KB-3-1 tox	HT1080 IDH1KD tx	TDP1 cell CPT	KB-V1 MDR tox
O=c1cc(-c2cccc(F)c2)oc2ccccc12	i	?	i	i	?	?
CC(=O)NCCC(=O)Nc1ncc(S(=O)(=O)c2ccc([N+](=O)[O-])cc2)s1	i	i	i	i	i	i
C=CCN1C2CCCC1CC(NC(=S)Nc1ccc(Cl)cc1)C2 (stereo not drawn)	i	?	i	i	23µM	i
CCn1c(=O)n(-c2ccc(F)c(Cl)c2)c(=O)c2c3c(sc21)CN(C(C)=O)CC3	nt	i	i	nt	?	i
Cc1ccc(OCC(=O)N(Cc2ccco2)c2ccccn2)cc1	nt	i	nt	nt	?	nt
CCOC(=O)c1cnc2cc(C(F)(F)F)ccc2c1N1CCN(c2cccc(Cl)c2)CC1	nt	23.1µM	i	nt	?	i
CCOc1ccc2oc(C(=O)Nc3ccc(C)cn3)c(C)c2c1	i	18µM	i	i	?	i
CC(C)C[C@H]1CNC(=S)N1C[C@H]1CCCN1C[C@H](Cc1ccc(O)cc1)N1C[C@H](Cc2ccc(O)cc2)N(CCc2ccccc2)C1=S	21µM	?	?	21µM	?	i
Fc1ccc(-c2noc3ncnc(NCCCN4CCN(c5ccccc5)CC4)c23)cc1	nt	?	i	nt	?	i
Cc1nc2ccc(Br)cn2c1C(=O)N/N=C\c1ccccc1Cl	i	?	i	i	?	i
CC(=O)c1c(C)[nH]c(C(=O)N2CCN(c3ccc(F)cc3)CC2)c1C	?	?	i	10µM	14.1µM	?
CCOc1ccc(CCN2C(=O)C(=O)N([C@@H](Cc3ccccc3)CN3CCC[C@H]3CN3C(=O)C(=O)NC[C@@H]3Cc3ccc(O)cc3)C[C@@H]2CC(C)C)cc1	?	?	i	?	?	i
CCOC(=O)N1CCN(C(=O)c2ccc3c(c2)N(Cc2ccccc2F)C(=O)c2ccccc2S3=O)CC1 (stereo not drawn)	nt	?	i	nt	?	i
COc1ccc(Nc2cc(C)c3ccc(O)cc3n2)cc1	i	16µM	i	i	23µM	?
COc1cn(CC(=O)Nc2cc(C)cc(C)c2)c(CN2CCCCC2)cc1=O	nt	i	nt	nt	i	nt
O=C(NCCc1ccccc1)C(=O)NCC(c1cccs1)S(=O)(=O)c1cccs1 (stereo not drawn)	nt	?	i	nt	16.4µM	i
COc1ccc(-c2c(C)cc3oc(=O)cc(-c4ccccc4)c3c2C)cc1	i	?	i	i	23.1µM	?
COc1ccc(C2=NC(c3ccccc3)=Nc3ccc(C)cc3N2)cc1	nt	20.6µM	i	nt	25.9µM	i
O=C(Nc1cc(S(=O)(=O)N2CCOCC2)ccc1N1CCOCC1)c1cccc(S(=O)(=O)N2CCCCC2)c1	i	i	i	i	i	i
COC1=C(OC)C(=O)C(Sc2ccc3ccccc3c2)=CC1=O	?	1.3µM	?	16µM	1.3µM	2.6µM
CCOC(=O)c1cc(-c2ccc(F)cc2)n(CCC(=O)Nc2nc3cc(C)c(C)cc3s2)c1C	nt	?	i	nt	?	i
O=C(O)C1CCC(Cn2c(SCc3cc(=O)n4ccccc4n3)nc3ccsc3c2=O)CC1 (stereo not drawn)	?	?	i	i	i	i
COc1ccc(CCC(C)N2CCC(Oc3ccc(C(=O)N4CCCC4)cc3)CC2)cc1 (stereo not drawn)	i	?	nt	i	26µM	nt
Cc1csc2nc(COc3ccccc3NC(=O)c3ccc(C(C)(C)C)cc3)cc(=O)n12	nt	?	i	nt	?	i
Cc1c(/C(O)=C2\C(=O)C(=O)N(CCN(C)C)C2c2ccccc2)cnn1-c1ccccc1 (stereo not drawn)	i	?	i	i	i	?
SMILES	HT1080-NT tox	DT40 TDP1 no CPT	KB-3-1 tox	HT1080 IDH1KD tx	TDP1 cell CPT	KB-V1 MDR tox
COCC(=O)N[C@H]1CC[C@@H](CC(=O)NCc2ccccc2OC)O[C@@H]1CO	i	i	i	i	i	i
CCCn1c(Cc2ccccc2)n[nH]c1=S	i	i	i	i	i	i
Oc1ccccc1/C=N/Nc1nc2ccccc2o1	?	2.91µM	?	?	3.26µM	?
O=C(COC(=O)c1cccc(S(=O)(=O)N2CCOCC2)c1)NC1CCCCC1	i	i	i	i	i	i
O=C(NCC1CCCO1)c1nc2c(nnn2Cc2ccc(F)cc2)c(=O)[nH]1 (stereo not drawn)	i	i	i	i	i	i
CCOc1ccc(NC(=O)CCSc2nc3c(c(CC)c2C#N)C(=O)CC(C)(C)C3)cc1	i	20.6µM	i	i	?	i
O=c1[nH]c(CN2CCCCC2)nc2c1C1(CCCCC1)Cc1ccccc1-2	i	13µM	i	i[9.24 µM]	13µM	?
O=C(Nc1ncccc1O)c1c(O)c2ccccc2[nH]c1=O	i	?	i	i	?	?
COc1cccc(NC(=O)C2(C)CCN2Cc2ccc(OC)c3ccccc23)c1 (stereo not drawn)	?	i	?	?	?	?
O=C(CCC(=O)N1CCN(S(=O)(=O)c2ccccc2)CC1)c1ccc(Br)cc1	i	?	nt	i	?	nt
CCOC(=O)c1cnc2ccc(OC)cc2c1NCCN1CCOCC1	i	?	i	i	i	i
O=S(CC(O)c1ccccc1)c1ccccc1 (stereo not drawn)	i	16µM	i	i	?	i
CCOc1ccc(NC(=O)CC2C(=O)N(c3cccc(C)c3)C(=O)N2Cc2cccs2)cc1 (stereo not drawn)	nt	20.6µM	nt	nt	?	nt
COc1cccc(CNCCCSc2nnnn2C)c1OC	nt	i	i	nt	i	i
Cn1c(SCc2ccc(Br)cc2)nc2c(c1=O)SCC2	i	16µM	21µM	i	18µM	21µM
Cn1c(/C(C#N)=C(\O)c2cccc(F)c2)nc2ccccc21	?	?	i	?	i	i
Cc1ccc(NC(=O)c2cc(S(=O)(=O)NC3CCCCC3)ccc2F)cc1Cl	nt	21µM	nt	nt	23µM	nt
CCn1ncc(Br)c1C(=O)Nc1cc(C)on1	i	i	i	i	i	?
S=C(NCCc1ccccc1)Nc1ccc(Br)cn1	i	15µM	i	i	?	?
Oc1ccc(Nc2nc(-c3cccs3)cs2)cc1	i	i	i	i	i	i
COc1ccc(N(CC(=O)NCCSc2ccccc2)S(C)(=O)=O)cc1	i	i	?	i	i	i
CCc1ccc(NS(=O)(=O)c2ccc3[nH]cc(C(=O)NCCCOC(C)C)c(=O)c3c2)cc1	nt	?	i	nt	?	i
CC(C)N(Cc1ccccc1)C(=O)COC(=O)C1CCCCC1	i	i	i	i	i	i
O=c1cc(-c2ccccc2Cl)oc2c([N+](=O)[O-])c(O)cc(O)c12	i	26µM	i	i	23µM	i
